Laboratory results as given in PubChem BioAssay (NCI).
About 83,000 compounds went through this panel and 20% of them were active in at least one assay; those are over-represented in the sample as a whole.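 Each cell line was grown in a 96-well plate and treated with one concentration of compound for 48 hours. Values below 10 were considered active.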 A number with no mark means an inactive call. Active and inactive are the calls of the source.

Columns and labels:
Experiment in all cases: NCI-60 one-dose screen, 48 h (100 = growth as untreated, 0 = no growth, -100 = all killed)
Conditions in all cases: 10 µM unless noted
NCI-H23 lung = test system: NCI-H23 lung
NCI-H226 lung = test system: NCI-H226 lung
NCI-H322M lung = test system: NCI-H322M lung
HOP-62 NSCLC = test system: HOP-62 NSCLC
NCI-H460 lung = test system: NCI-H460 lung
HOP-92 NSCLC = test system: HOP-92 NSCLC
NCI-H522 lung = test system: NCI-H522 lung
A549/ATCC NSCLC = test system: A549/ATCC NSCLC
786-0 renal = test system: 786-0 renal
COLO 205 colon = test system: COLO 205 colon

Structure (SMILES)	growth (NCI-H23 lung)	growth (NCI-H226 lung)	growth (NCI-H322M lung)	growth (HOP-62 NSCLC)	growth (NCI-H460 lung)	growth (HOP-92 NSCLC)	growth (NCI-H522 lung)	growth (A549/ATCC NSCLC)	growth (786-0 renal)	growth (COLO 205 colon)
CCCCCCOC(=O)CC1=C(C)/C(=C/c2[nH]c(-c3ccc[nH]3)cc2OC)N=C1C	-29.3% (active)	-30.6% (active)	11.2%	-37.8% (active)	-23% (active)	-27.7% (active)	-49.5% (active)	-6.96% (active)	-51.8% (active)	-82.9% (active)
COc1cc2c3c(n(CCCCNCCCn4c5c(c6cc(OC)c(OC)cc6c4=O)C(=O)c4cc6c(cc4-5)OCO6)c(=O)c2cc1OC)-c1cc2c(cc1C3=O)OCO2	95.3%	106%	90.5%	90.5%	106%	87%	86.8%	90.3%	109%	103%
CC(C)CN1CC(C(=O)Nc2ccc3c(c2)-c2ccccc2C3)CC1=O (stereo not given)	81% [50 µM]	64.9% [50 µM]	69.6% [50 µM]	50.7% [50 µM]	81.8% [50 µM]	58.5% [50 µM]	51.3% [50 µM]	78.7% [50 µM]	70.7% [50 µM]	87.7% [50 µM]
O=C(CCCCCCCCC(=O)N/N=C\c1cc(Cl)ccc1O)N/N=C\c1cc(Cl)ccc1O	47.9%	15.4%	41.1%	30.7%	7.22% (active)	47.6%	34.3%	38.2%	16.3%	36.9%
COc1ccc2cc(Cn3cc[n+](Cc4ccc5ccccc5c4)c3)ccc2c1	36%	49.2%	65.8%	49.8%	38.3%	-11.8% (active)	-13.6% (active)	57.1%	51%	-66.3% (active)
CN1CCN(c2ccc(NC(=O)c3cncnc3Nc3ccc4c(ccn4Cc4cccc(F)c4)c3)cc2)CC1	72.6%	85.5%	92.9%	8.44% (active)	30.7%	59.9%	75.6%	43.2%	-38.4% (active)	-34% (active)
N#Cc1nc2c(S(=O)(=O)c3ccccc3)c(N)n(Cc3cccnc3)c2nc1C#N	88.5%	97.7%	91.7%	-8.31% (active)	113%	-14.8% (active)	46.8%	90.1%	106%	92.3%
Cc1ccccc1OCC(O)COc1ccccc1C	404%	97.9%	95.4%	96.2%	96.8%	93.9%	77%	84.2%	100%	98.2%
COc1ccc(OC)c(-c2cn3nc(-c4c[nH]c5ccc(Br)cc45)sc3n2)c1	25%	89.9%	50.6%	60.9%	-32.4% (active)	46.5%	8.67% (active)	14.5%	49.3%	29.8%
O=C1/C(=C/c2ccc(C(F)(F)F)cc2)COc2ccc(O)cc21	98%	107%	95.2%	96.2%	98.4%	82.4%	-13.6% (active)	87.1%	80%	90.7%
CCn1cc(C2=C(c3cn(C)c4ncccc34)C(=O)NC2=O)c2cccnc21	66.3%	57.5%	79.6%	73.1%	44.5%	81.4%	83.9%	65%	50.5%	49%
COc1ccc(NC(=O)c2sc3nc4c(cc3c2N)CCCC4)cc1	28%	50.6%	53.1%	34.5%	18.7%	47.3%	-20.7% (active)	30%	38.6%	14%
Cc1cc(F)ccc1S(=O)(=O)Nc1cc(-c2c(O)ccc3ccccc23)c(O)c2ccccc12	16.7%	47.3%	79%	80.1%	16.3%	19.1%	-36.2% (active)	20.4%	76.2%	14.3%
Cc1c2cnccc2c(C)c2c1c1cc(C3OCCCO3)ccc1n2C	-31.9% (active)	-4.43% (active)	-2.25% (active)	-13% (active)	0.184% (active)	-10.5% (active)	-41.6% (active)	2.33% (active)	11.8%	-17.6% (active)
CCCCCCCCCCCCCCCCOC(=O)c1c(C)[nH]c(/C=C2\N=C(c3ccc[nH]3)C=C2OC)c1C	48.8%	6.67% (active)	82.7%	54.2%	13.3%	-12.6% (active)	27.1%	11%	11.3%	33.6%
Cc1c2ccccc2nc2c1ccc1cccnc12	74.5%	96.5%	101%	105%	73.8%	106%	63.5%	59.8%	95.8%	50.8%
O=C(Cn1nnc2ccccc21)N/N=C/c1ccccc1F	105%	85.8%	93.6%	102%	104%	103%	84.9%	89.2%	97.5%	113%
CCN(CC)c1ccc(N2C(=O)/C(=C/c3cccs3)SC2=S)cc1	94.8%	93.7%	91.7%	106%	97.8%	6.63% (active)	82.9%	92%	95.6%	101%
C=CCn1c(SCC(=O)Nc2ccc(C(=O)/C=C/c3ccc(OC)cc3)cc2)nnc1-c1ccccc1	94.2%	90.3%	89%	91.6%	103%	86%	80.7%	83%	73.3%	101%
O=C1Nc2ccc(F)cc2/C1=N/c1nnc(Sc2ccccc2)s1	87.4%	90.7%	103%	94.7%	95.6%	96.9%	77.2%	96.8%	105%	119%
Cn1cc(-c2nonc2-c2c[nH]c3ccc(F)cc23)c2cc(Br)ccc21	52.7%	79.5%	44.9%	40.5%	19.8%	76%	14.8%	35.9%	45.9%	54%
C/C(=N\Nc1nc(C)cs1)c1cc2ccccc2o1	86.9%	76.7%	93.1%	63.6%	95.6%	87.3%	66.3%	88%	104%	110%
C=C1C(=O)O[C@H]2[C@H]1CC/C(Cn1cc(-c3cc(C(F)(F)F)cc(C(F)(F)F)c3)nn1)=C\CC[C@@]1(C)O[C@@H]21	-58.6% (active)	-54.5% (active)	-24.4% (active)	-78.6% (active)	-59.2% (active)	-95.1% (active)	-76.7% (active)	-85.3% (active)	-86.5% (active)	-60.4% (active)
CCOC(=O)c1c(C)c2c(n1C)CSc1cc(S(=O)(=O)c3ccccc3)c(=O)[nH]c1-2	21.7% [100 µM]	24.3% [100 µM]	28.1% [100 µM]	57.5% [100 µM]	9.02% [100 µM] (active)	8.76% [100 µM] (active)	32% [100 µM]	32.1% [100 µM]	31.4% [100 µM]	-27.7% [100 µM] (active)
O=c1nc(Nc2nc3ccccc3s2)[nH]c(=O)c2ccccc12	99.1%	92.8%	105%	91.2%	103%	83.4%	96.8%	106%	96%	112%
C/C(C=O)=C\c1ccc2c(c1)OCO2	102%	85.2%	135%	108%	118%	104%	99.9%	105%	107%	118%
